Assay results taken from the supplement of paper PMC4466140.

target: AgAbp1; test: SPOT peptide array binding signal intensity (averaged, normalized) (arbitrary units (background-subtracted, floor 0; scale differs between SH3 domains)); higher = stronger binding of the SH3 domain to the peptide
Outline: (§1)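 GST-fused SH3 domains from four yeast species were expressed in E. coli BL21(DE3), purified on glutathione Sepharose and incubated at 10 μg/ml overnight at 4°C in TBS-based blocking buffer on cellulose membranes carrying synthetic 15-mer peptides, with cysteines replaced by serines. Bound protein was detected with anti-GST antibody, an HRP anti-mouse secondary and luminol, then imaged and quantified with Genespotter. Binding signal is the normalized, background-subtracted spot intensity averaged over replicates, in arbitrary units that differ between domains.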

Binder | SPOT peptide array binding signal intensity
QTMRQAPKRPDADVA | 17

target: AgBbc1; test: as above
Outline: as §1

Binder | SPOT peptide array binding signal intensity
QTMRQAPKRPDADVA | 170

target: AgBem1-D1; test: as above
Outline: as §1

Binder | SPOT peptide array binding signal intensity
QTMRQAPKRPDADVA | 369

target: AgBzz1-D1; test: as above
Outline: as §1

Binder | SPOT peptide array binding signal intensity
QTMRQAPKRPDADVA | 11

target: AgBzz1-D2; test: as above
Outline: as §1

Binder | SPOT peptide array binding signal intensity
QTMRQAPKRPDADVA | 10

target: AgCyk3; test: as above
Outline: as §1

Binder | SPOT peptide array binding signal intensity
QTMRQAPKRPDADVA | ≤ 0

target: AgFus1; test: as above
Outline: as §1

Binder | SPOT peptide array binding signal intensity
QTMRQAPKRPDADVA | 728

target: AgHof1; test: as above
Outline: as §1

Binder | SPOT peptide array binding signal intensity
QTMRQAPKRPDADVA | 9

target: AgHse1; test: as above
Outline: as §1

Binder | SPOT peptide array binding signal intensity
QTMRQAPKRPDADVA | 132

target: AgLsb1; test: as above
Outline: as §1

Binder | SPOT peptide array binding signal intensity
QTMRQAPKRPDADVA | 48.8

target: AgLsb4; test: as above
Outline: as §1

Binder | SPOT peptide array binding signal intensity
QTMRQAPKRPDADVA | 36

target: AgMyo5; test: as above
Outline: as §1

Binder | SPOT peptide array binding signal intensity
QTMRQAPKRPDADVA | 18.8

target: AgNbp2; test: as above
Outline: as §1

Binder | SPOT peptide array binding signal intensity
QTMRQAPKRPDADVA | 2740

target: AgRvs167; test: as above
Outline: as §1

Binder | SPOT peptide array binding signal intensity
QTMRQAPKRPDADVA | 20.3

target: AgSho1; test: as above
Outline: as §1

Binder | SPOT peptide array binding signal intensity
QTMRQAPKRPDADVA | 684

target: AgSla1-D1-D2; test: as above
Outline: as §1

Binder | SPOT peptide array binding signal intensity
QTMRQAPKRPDADVA | 9

target: AgSla1-D3; test: as above
Outline: as §1

Binder | SPOT peptide array binding signal intensity
QTMRQAPKRPDADVA | 14.8

target: CaAbp1-D1; test: as above
Outline: as §1

Binder | SPOT peptide array binding signal intensity
QTMRQAPKRPDADVA | 144

target: CaAbp1-D2; test: as above
Outline: as §1

Binder | SPOT peptide array binding signal intensity
QTMRQAPKRPDADVA | 292

target: CaBbc1; test: as above
Outline: as §1

Binder | SPOT peptide array binding signal intensity
QTMRQAPKRPDADVA | 942

target: CaBem1-D1; test: as above
Outline: as §1

Binder | SPOT peptide array binding signal intensity
QTMRQAPKRPDADVA | 565

target: CaBzz1-D1; test: as above
Outline: as §1

Binder | SPOT peptide array binding signal intensity
QTMRQAPKRPDADVA | 458

target: CaBzz1-D2; test: as above
Outline: as §1

Binder | SPOT peptide array binding signal intensity
QTMRQAPKRPDADVA | 286

target: CaCyk3; test: as above
Outline: as §1

Binder | SPOT peptide array binding signal intensity
QTMRQAPKRPDADVA | 35

target: CaFus1; test: as above
Outline: as §1

Binder | SPOT peptide array binding signal intensity
QTMRQAPKRPDADVA | 1110

target: CaHof1; test: as above
Outline: as §1

Binder | SPOT peptide array binding signal intensity
QTMRQAPKRPDADVA | 1

target: CaHse1; test: as above
Outline: as §1

Binder | SPOT peptide array binding signal intensity
QTMRQAPKRPDADVA | 146

target: CaLsb1; test: as above
Outline: as §1

Binder | SPOT peptide array binding signal intensity
QTMRQAPKRPDADVA | 18.2

target: CaLsb4; test: as above
Outline: as §1

Binder | SPOT peptide array binding signal intensity
QTMRQAPKRPDADVA | 910

target: CaMyo5; test: as above
Outline: as §1

Binder | SPOT peptide array binding signal intensity
QTMRQAPKRPDADVA | 56.2

target: CaNbp2; test: as above
Outline: as §1

Binder | SPOT peptide array binding signal intensity
QTMRQAPKRPDADVA | 1450

target: CaRvs167; test: as above
Outline: as §1

Binder | SPOT peptide array binding signal intensity
QTMRQAPKRPDADVA | 163

target: CaRvs167-3; test: as above
Outline: as §1

Binder | SPOT peptide array binding signal intensity
QTMRQAPKRPDADVA | 0.75

target: CaSho1; test: as above
Outline: as §1

Binder | SPOT peptide array binding signal intensity
QTMRQAPKRPDADVA | 1860

target: CaSla1-D1-D2; test: as above
Outline: as §1

Binder | SPOT peptide array binding signal intensity
QTMRQAPKRPDADVA | 553

target: CaSla1-D3; test: as above
Outline: as §1

Binder | SPOT peptide array binding signal intensity
QTMRQAPKRPDADVA | 650

target: ScAbp1; test: as above
Outline: as §1

Binder | SPOT peptide array binding signal intensity
QTMRQAPKRPDADVA | 7

target: ScBbc1; test: as above
Outline: as §1

Binder | SPOT peptide array binding signal intensity
QTMRQAPKRPDADVA | 68.5

target: ScBem1-D1; test: as above
Outline: as §1

Binder | SPOT peptide array binding signal intensity
QTMRQAPKRPDADVA | 1

target: ScBzz1-D1; test: as above
Outline: as §1

Binder | SPOT peptide array binding signal intensity
QTMRQAPKRPDADVA | 6

target: ScBzz1-D2; test: as above
Outline: as §1

Binder | SPOT peptide array binding signal intensity
QTMRQAPKRPDADVA | 27

target: ScCyk3; test: as above
Outline: as §1

Binder | SPOT peptide array binding signal intensity
QTMRQAPKRPDADVA | 4

target: ScFus1; test: as above
Outline: as §1

Binder | SPOT peptide array binding signal intensity
QTMRQAPKRPDADVA | 1110

target: ScHof1; test: as above
Outline: as §1

Binder | SPOT peptide array binding signal intensity
QTMRQAPKRPDADVA | 0.5

target: ScHse1; test: as above
Outline: as §1

Binder | SPOT peptide array binding signal intensity
QTMRQAPKRPDADVA | 84.5

target: ScLsb1; test: as above
Outline: as §1

Binder | SPOT peptide array binding signal intensity
QTMRQAPKRPDADVA | 78

target: ScLsb2; test: as above
Outline: as §1

Binder | SPOT peptide array binding signal intensity
QTMRQAPKRPDADVA | 29.5

target: ScLsb3; test: as above
Outline: as §1

Binder | SPOT peptide array binding signal intensity
QTMRQAPKRPDADVA | 961

target: ScLsb4; test: as above
Outline: as §1

Binder | SPOT peptide array binding signal intensity
QTMRQAPKRPDADVA | 524

target: ScMyo3; test: as above
Outline: as §1

Binder | SPOT peptide array binding signal intensity
QTMRQAPKRPDADVA | 227

target: ScMyo5; test: as above
Outline: as §1

Binder | SPOT peptide array binding signal intensity
QTMRQAPKRPDADVA | 47.5

target: ScNbp2; test: as above
Outline: as §1

Binder | SPOT peptide array binding signal intensity
QTMRQAPKRPDADVA | 3190

target: ScPex13; test: as above
Outline: as §1

Binder | SPOT peptide array binding signal intensity
QTMRQAPKRPDADVA | 766

target: ScRvs167; test: as above
Outline: as §1

Binder | SPOT peptide array binding signal intensity
QTMRQAPKRPDADVA | 136

target: ScSho1; test: as above
Outline: as §1

Binder | SPOT peptide array binding signal intensity
QTMRQAPKRPDADVA | 930

target: ScSla1-D1-D2; test: as above
Outline: as §1

Binder | SPOT peptide array binding signal intensity
QTMRQAPKRPDADVA | 690

target: ScSla1-D3; test: as above
Outline: as §1

Binder | SPOT peptide array binding signal intensity
QTMRQAPKRPDADVA | 700

target: SpAbp1-D1; test: as above
Outline: as §1

Binder | SPOT peptide array binding signal intensity
QTMRQAPKRPDADVA | 66

target: SpBbc1; test: as above
Outline: as §1

Binder | SPOT peptide array binding signal intensity
QTMRQAPKRPDADVA | 42.5

target: SpBzz1-D1; test: as above
Outline: as §1

Binder | SPOT peptide array binding signal intensity
QTMRQAPKRPDADVA | 188

target: SpBzz1-D2; test: as above
Outline: as §1

Binder | SPOT peptide array binding signal intensity
QTMRQAPKRPDADVA | 512

target: SpCyk3; test: as above
Outline: as §1

Binder | SPOT peptide array binding signal intensity
QTMRQAPKRPDADVA | 3

target: SpHof1; test: as above
Outline: as §1

Binder | SPOT peptide array binding signal intensity
QTMRQAPKRPDADVA | 51.5

target: SpHof1-2; test: as above
Outline: as §1

Binder | SPOT peptide array binding signal intensity
QTMRQAPKRPDADVA | 27.5

target: SpHof1-3; test: as above
Outline: as §1

Binder | SPOT peptide array binding signal intensity
QTMRQAPKRPDADVA | 32.8

target: SpHse1; test: as above
Outline: as §1

Binder | SPOT peptide array binding signal intensity
QTMRQAPKRPDADVA | 240

target: SpLsb1; test: as above
Outline: as §1

Binder | SPOT peptide array binding signal intensity
QTMRQAPKRPDADVA | 34

target: SpLsb4; test: as above
Outline: as §1

Binder | SPOT peptide array binding signal intensity
QTMRQAPKRPDADVA | 990

target: SpMyo1; test: as above
Outline: as §1

Binder | SPOT peptide array binding signal intensity
QTMRQAPKRPDADVA | 229

target: SpNbp2; test: as above
Outline: as §1

Binder | SPOT peptide array binding signal intensity
QTMRQAPKRPDADVA | 847

target: SpPex13; test: as above
Outline: as §1

Binder | SPOT peptide array binding signal intensity
QTMRQAPKRPDADVA | 35

target: SpRvs167; test: as above
Outline: as §1

Binder | SPOT peptide array binding signal intensity
QTMRQAPKRPDADVA | 188

target: SpSla1-D1-D2; test: as above
Outline: as §1

Binder | SPOT peptide array binding signal intensity
QTMRQAPKRPDADVA | 11

target: SpSla1-D3; test: as above
Outline: as §1

Binder | SPOT peptide array binding signal intensity
QTMRQAPKRPDADVA | 491
